Results as given in PubChem BioAssay AID1159580 (chemical genetic matrix, 2015).
Among all 5,500 compounds or so, about 2,000 (36%) were called active. Another 18% or so got no clear call; they are omitted. The list shows a part of the results. A number with no mark means an inactive call. No stated cut-off is given here; in the data, active means normalized growth mostly below about 0.91 (no sharp cut-off); inconclusive means no clear call, values can overlap the other calls; inactive means mostly above about 0.92.

Test: chemical genetic growth profiling, strain panel (AID 1159580);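 further: tested at 20 µM; growth read once vehicle control cultures reached saturation at 30 °C; 1 = growth at the plate median or of vehicle wells; lower values mean less growth of the strain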
Details: S. cerevisiae deletion strains, growth OD

CC1(C)C(C(Cl)Cl)C2(Cl)C(Cl)C(Cl)C1(Cl)C2(Cl)Cl (centres undefined)
normalized growth (locus YAL013W, strain DEP1, active compounds read low): 0.984
normalized growth (locus YAL021C, strain ccr4, active compounds read low): 1.07
normalized growth (locus YAL026C, strain drs2, active compounds read low): 0.996
normalized growth (locus YAL030W, strain snc1, active compounds read low): 0.984
normalized growth (locus YBL061C, strain skt5, active compounds read low): 0.983
normalized growth (locus YBR009C, strain hhf1, active compounds read low): 0.976
normalized growth (locus YBR021W, strain FUR4, active compounds read low): 0.996
normalized growth (locus YBR023C, strain chs3, active compounds read low): 0.978
normalized growth (locus YBR171W, strain sec66, active compounds read low): 0.978
normalized growth (locus YBR229C, strain ROT2, active compounds read low): 0.987
normalized growth (locus YBR231C, strain swc5, active compounds read low): 0.979
normalized growth (locus YBR279W, strain paf1, active compounds read low): 0.992
normalized growth (locus YCL011C, strain gbp2, active compounds read low): 0.993
normalized growth (locus YCL016C, strain dcc1, active compounds read low): 0.979
normalized growth (locus YCL029C, strain bik1, active compounds read low): 0.972
normalized growth (locus YCL061C, strain MRC1, active compounds read low): 0.981
normalized growth (locus YCL069W, strain vba3, active compounds read low): 0.993
normalized growth (locus YCR088W, strain abp1, active compounds read low): 0.989
normalized growth (locus YDL005C, strain med2, active compounds read low): 0.981
normalized growth (locus YDL035C, strain GPR1, active compounds read low): 0.972
normalized growth (locus YDL040C, strain nat1, active compounds read low): 0.984
normalized growth (locus YDL074C, strain BRE1, active compounds read low): 1.02
normalized growth (locus YDL101C, strain DUN1, active compounds read low): 0.991
normalized growth (locus YDL134C, strain PPH21, active compounds read low): 0.986
normalized growth (locus YDL185W, strain tfp1, active compounds read low): 0.989
normalized growth (locus YDL192W, strain arf1, active compounds read low): 0.978
normalized growth (locus YDR001C, strain nth1, active compounds read low): 0.992
normalized growth (locus YDR069C, strain doa4, active compounds read low): 0.967
normalized growth (locus YDR101C, strain arx1, active compounds read low): 0.99
normalized growth (locus YDR137W, strain rgp1, active compounds read low): 0.839 (active)
normalized growth (locus YDR150W, strain NUM1, active compounds read low): 0.999
normalized growth (locus YDR159W, strain sac3, active compounds read low): 0.892
normalized growth (locus YDR162C, strain NBP2, active compounds read low): 0.988
normalized growth (locus YDR195W, strain ref2): 0.997
normalized growth (locus YDR297W, strain sur2, active compounds read low): 0.977
normalized growth (locus YDR318W, strain mcm21, active compounds read low): 0.971
normalized growth (locus YDR334W, strain swr1, active compounds read low): 0.997
normalized growth (locus YDR335W, strain msn5, active compounds read low): 0.993
normalized growth (locus YDR388W, active compounds read low): 0.959
normalized growth (locus YDR392W, strain spt3, active compounds read low): 0.836
normalized growth (locus YDR502C, strain sam2, active compounds read low): 0.974
normalized growth (locus YEL003W, strain gim4, active compounds read low): 0.984
normalized growth (locus YEL037C, strain rad23, active compounds read low): 0.995
normalized growth (locus YEL061C, strain CIN8 (second series), active compounds read low): 0.995
normalized growth (locus YEL061C, strain CIN8, active compounds read low): 0.994
normalized growth (locus YER015W, strain faa2, active compounds read low): 0.979
normalized growth (locus YER016W, strain bim1, active compounds read low): 0.984
normalized growth (locus YER110C, active compounds read low): 0.981
normalized growth (locus YER111C, strain swi4, active compounds read low): 1
normalized growth (locus YER155C, strain BEM2 (second series), active compounds read low): 0.965
normalized growth (locus YER155C, strain BEM2, active compounds read low): 0.983
normalized growth (locus YER167W, strain BCK2, active compounds read low): 0.968
normalized growth (locus YFR010W, strain ubp6, active compounds read low): 1
normalized growth (locus YGL078C, strain dbp3, active compounds read low): 0.975
normalized growth (locus YGL086W, strain mad1, active compounds read low): 0.981
normalized growth (locus YGL167C, strain pmr1, active compounds read low): 0.973
normalized growth (locus YGL173C, strain kem1, active compounds read low): 0.972
normalized growth (locus YGL227W, strain vid30, active compounds read low): 0.99
normalized growth (locus YGL240W, strain doc1, active compounds read low): 0.963
normalized growth (locus YGL248W, strain PDE1, active compounds read low): 0.991
normalized growth (locus YGL253W, strain hxk2, active compounds read low): 0.989
normalized growth (locus YGR078C, strain PAC10, active compounds read low): 0.989
normalized growth (locus YGR135W, strain pre9, active compounds read low): 0.971
normalized growth (locus YGR229C, strain SMI1, active compounds read low): 0.962
normalized growth (locus YGR252W, strain gcn5, active compounds read low): 0.962
normalized growth (locus YHR013C, strain ard1, active compounds read low): 0.798 (active)
normalized growth (locus YHR027C, strain rpn1, active compounds read low): 0.977
normalized growth (locus YHR030C, strain SLT2, active compounds read low): 0.965
normalized growth (locus YHR079C, strain IRE1 (second series), active compounds read low): 0.965
normalized growth (locus YHR094C, strain hxt1, active compounds read low): 0.974
normalized growth (locus YHR129C, strain ARP1, active compounds read low): 0.996
normalized growth (locus YHR142W, strain chs7, active compounds read low): 0.992
normalized growth (locus YHR200W, strain rpn10, active compounds read low): 0.977
normalized growth (locus YIL066C, strain RNR3, active compounds read low): 0.955
normalized growth (locus YIL073C, strain SPO22, active compounds read low): 0.883
normalized growth (locus YIL125W, strain kgd1, active compounds read low): 0.979
normalized growth (locus YIR030C, strain dcg1, active compounds read low): 0.972
normalized growth (locus YJL092W, strain hpr5, active compounds read low): 0.986
normalized growth (locus YJL095W, strain BCK1 (second series), active compounds read low): 0.983
normalized growth (locus YJL095W, strain BCK1, active compounds read low): 0.991
normalized growth (locus YJL115W, strain asf1, active compounds read low): 0.99
normalized growth (locus YJL129C, strain trk1, active compounds read low): 0.841 (active)
normalized growth (locus YJL134W, strain LCB3, active compounds read low): 0.986
normalized growth (locus YJL154C, strain vps35, active compounds read low): 0.993
normalized growth (locus YJL164C, strain tpk1, active compounds read low): 0.975
normalized growth (locus YJL166W, strain qcr8, active compounds read low): 0.904
normalized growth (locus YJL168C, strain set2, active compounds read low): 0.978
normalized growth (locus YJL187C, strain SWE1 (second series), active compounds read low): 0.983
normalized growth (locus YJL187C, strain SWE1, active compounds read low): 0.988
